{"source": "PubChem BioAssay (NCATS)", "note": "Where “and” joins values, the source holds several entries; their conditions need not be identical. Identical values can stand only once. Results filed as inconclusive are left out. A number with no mark means an inactive call. Calls of active or inactive are those of the source. Unless noted, calls follow the shape of the full dose curve."}
{"biological_target": "Bile acid receptor (Homo sapiens) (UniProt Q96RI1)", "sequence (Q96RI1 whole entry, looked up)": "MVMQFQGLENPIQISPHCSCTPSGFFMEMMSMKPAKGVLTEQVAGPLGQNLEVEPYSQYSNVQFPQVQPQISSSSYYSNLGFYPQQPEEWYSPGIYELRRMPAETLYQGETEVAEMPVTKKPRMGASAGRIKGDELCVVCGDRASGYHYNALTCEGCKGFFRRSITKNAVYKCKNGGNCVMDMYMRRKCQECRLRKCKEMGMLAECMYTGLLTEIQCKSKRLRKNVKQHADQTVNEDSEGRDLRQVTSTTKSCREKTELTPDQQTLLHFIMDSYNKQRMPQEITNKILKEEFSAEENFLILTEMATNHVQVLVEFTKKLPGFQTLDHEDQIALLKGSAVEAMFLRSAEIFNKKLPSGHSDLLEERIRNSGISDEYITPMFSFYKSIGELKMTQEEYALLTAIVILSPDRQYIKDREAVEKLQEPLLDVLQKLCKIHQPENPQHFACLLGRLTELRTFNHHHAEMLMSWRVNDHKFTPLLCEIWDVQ", "experiment": "qHTS assay for small molecule agonists of farnesoid X receptor signaling (AID 588527);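 also: 0% = vehicle basal and 100% = reference agonist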", "conditions": "HEK293T FXR-UAS-bla, beta-lactamase ratio, 16 h; stronger effect = higher value", "procedure,_shortened": "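Quantitative HTS used FXR-UAS-bla HEK293T cells with 16 h compound incubation at 37 C. EC50 values came from concentration-response curves normalized to chenodeoxycholic acid.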"}
{"smiles": "Clc1ccc(C(c2ccccc2Cl)C(Cl)Cl)cc1", "note": "(centres undefined)", "activation": "3.36%"}
{"smiles": "CC[C@H](C)C(=O)O[C@H]1C[C@@H](C)C=C2C=C[C@H](C)[C@H](CC[C@@H]3C[C@@H](O)CC(=O)O3)[C@H]21", "activation": "-3.65%"}
{"smiles": "CCCN(CCC)S(=O)(=O)c1ccc(C(=O)O)cc1", "activation": "-0.735% and 0.243%"}
{"smiles": "Cc1cn([C@H]2C[C@H](N=[N+]=[N-])[C@@H](CO)O2)c(=O)[nH]c1=O", "activation": "-3.84%"}
{"smiles": "Cc1ccc(C)c(OCCCC(C)(C)C(=O)O)c1", "activation": "-2.62% and -0.135%"}
{"smiles": "Oc1cccc2cccnc12", "activation": "-3.45% and -4.35%"}
{"smiles": "O=c1[nH]cc(F)c(=O)[nH]1", "activation": "-1.24%"}
{"smiles": "Cc1ccccc1C(OCCN(C)C)c1ccccc1", "note": "(centres undefined)", "activation": "-1.23%"}
{"biological_target": "Glucocorticoid receptor (Homo sapiens) (UniProt P04150)", "sequence (P04150 whole entry, looked up)": "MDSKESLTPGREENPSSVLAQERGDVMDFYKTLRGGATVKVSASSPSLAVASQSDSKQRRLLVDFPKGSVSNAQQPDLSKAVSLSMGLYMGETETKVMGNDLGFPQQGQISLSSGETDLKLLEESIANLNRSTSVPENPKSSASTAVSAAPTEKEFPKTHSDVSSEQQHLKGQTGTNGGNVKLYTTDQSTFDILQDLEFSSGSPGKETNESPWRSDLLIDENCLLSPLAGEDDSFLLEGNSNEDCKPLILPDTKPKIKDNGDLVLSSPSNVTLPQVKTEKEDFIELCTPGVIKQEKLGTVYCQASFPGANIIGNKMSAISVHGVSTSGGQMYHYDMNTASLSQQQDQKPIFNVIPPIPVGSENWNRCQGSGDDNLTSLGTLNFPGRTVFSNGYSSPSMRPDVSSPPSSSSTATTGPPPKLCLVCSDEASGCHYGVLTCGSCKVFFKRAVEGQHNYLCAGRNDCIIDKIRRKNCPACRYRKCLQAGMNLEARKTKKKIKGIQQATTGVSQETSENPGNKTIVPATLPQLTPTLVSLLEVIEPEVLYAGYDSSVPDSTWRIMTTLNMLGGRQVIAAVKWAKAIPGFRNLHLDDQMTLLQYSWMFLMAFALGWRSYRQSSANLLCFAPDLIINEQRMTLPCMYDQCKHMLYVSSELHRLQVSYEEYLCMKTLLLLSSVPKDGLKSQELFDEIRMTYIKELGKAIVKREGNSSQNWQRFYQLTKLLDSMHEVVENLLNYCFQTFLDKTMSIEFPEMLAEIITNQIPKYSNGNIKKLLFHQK", "experiment": "qHTS assay for small molecule agonists of glucocorticoid receptor signaling (AID 588532; active = well fitted curve in the direction sought with a large enough effect in the signal ratio, with a control signal flat; the % refers to the signal ratio;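 also: 100% = dexamethasone at 0.1 µM and 0% = DMSO only wells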)", "conditions": "HeLa MMTV-bla, beta-lactamase ratio, agonist, 18 h; stronger effect = higher value; percent of dexamethasone control, DMSO zero", "procedure,_shortened": "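Cells were plated and rested 3-5 h at 37 C, compounds were added in titration and incubated 18 h, then CCF4 substrate was loaded for 2 h at RT before reading blue/green fluorescence. EC50 came from Hill-equation fitting.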", "units": {"activation": "%"}}
{"smiles": "CCOP(=S)(OCC)Oc1cc(C)nc(C(C)C)n1", "activation": -2.71}
{"smiles": "CC(COc1ccccc1)N(CCCl)Cc1ccccc1", "note": "(centres undefined)", "activation": -12.9}
{"smiles": "Oc1cc(Cl)ccc1Oc1ccc(Cl)cc1Cl", "activation": -14.4}
{"smiles": "C[C@]12CCC(=O)C(O)=C1CC[C@@H]1[C@@H]2CC[C@]2(C)C(=O)CC[C@@H]12", "activation": 2.34}
{"biological_target": "Peroxisome proliferator-activated receptor delta (Homo sapiens) (UniProt Q03181)", "sequence (Q03181 whole entry, looked up)": "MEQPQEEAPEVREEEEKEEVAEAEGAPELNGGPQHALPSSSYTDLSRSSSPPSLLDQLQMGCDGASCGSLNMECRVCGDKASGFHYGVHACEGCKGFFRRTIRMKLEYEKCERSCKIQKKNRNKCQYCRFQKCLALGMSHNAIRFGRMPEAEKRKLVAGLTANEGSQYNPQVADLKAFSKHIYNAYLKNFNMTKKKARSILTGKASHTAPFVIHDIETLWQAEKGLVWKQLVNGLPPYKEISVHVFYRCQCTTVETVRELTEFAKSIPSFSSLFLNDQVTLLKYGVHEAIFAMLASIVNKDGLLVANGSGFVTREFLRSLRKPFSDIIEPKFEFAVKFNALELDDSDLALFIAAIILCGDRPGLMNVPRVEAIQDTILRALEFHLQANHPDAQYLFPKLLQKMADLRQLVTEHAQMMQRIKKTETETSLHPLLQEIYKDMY", "experiment": "qHTS assay for small molecule agonists of peroxisome proliferator-activated receptor delta signaling (AID 588534);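 also: 0% = DMSO basal wells and 100% = positive control agonist at 10 µM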", "conditions": "HEK293T PPARdelta-UAS-bla, beta-lactamase ratio, 18 h; series mostly up to 76.7 µM; activation: at the top concentration", "procedure,_shortened": "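Agonist-mode qHTS; reporter cells, 5 hrs 37 C pre-incubation; compound titration, 18 hrs 37 C; CCF4 dye, 2 hrs RT; fluorescence read. EC50/efficacy via Hill fit.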", "units": {"activation": "%"}}
{"smiles": "Cc1ncc([N+](=O)[O-])n1CCO", "activation": 0.45}
{"smiles": "CCOP(=S)(OCC)Oc1cc(C)nc(C(C)C)n1", "outcome": "inactive"}
{"smiles": "CS(=O)(=O)OCCCCOS(C)(=O)=O", "outcome": "inactive"}
{"smiles": "OC(Cn1cncn1)(Cn1cncn1)c1ccc(F)cc1F", "activation": -1.07}
{"smiles": "OCCOCCN1CCN(C(c2ccccc2)c2ccc(Cl)cc2)CC1", "note": "(centres undefined)", "activation": -7.55}
{"smiles": "CN(C)CCCN1c2ccccc2Sc2ccc(Cl)cc21", "activation": -3.8}
{"smiles": "Cc1ccc(S(=O)(=O)NC(=O)NN2CCCCCC2)cc1", "activation": 2.53}
{"smiles": "COc1cccc2c1C(=O)c1c(O)c3c(c(O)c1C2=O)C[C@@](O)(C(=O)CO)C[C@@H]3O[C@H]1C[C@H](N)[C@H](O)[C@H](C)O1", "outcome": "inactive"}
{"smiles": "CC(COc1ccccc1)N(CCCl)Cc1ccccc1", "note": "(centres undefined)", "outcome": "inactive"}
{"smiles": "Clc1ccc(C(c2ccccc2Cl)C(Cl)Cl)cc1", "note": "(centres undefined)", "activation": -5.49}
{"smiles": "CC[C@H](C)C(=O)O[C@H]1C[C@@H](C)C=C2C=C[C@H](C)[C@H](CC[C@@H]3C[C@@H](O)CC(=O)O3)[C@H]21", "activation": -12.1}
{"smiles": "C[C@](N)(Cc1ccc(O)c(O)c1)C(=O)O", "activation": -2.32}
{"smiles": "O=NN(CCCl)C(=O)NCCCl", "activation": -2.97}
{"smiles": "CCCN(CCC)S(=O)(=O)c1ccc(C(=O)O)cc1", "outcome": "inactive"}
{"smiles": "CCN(CC)C(=S)SSC(=S)N(CC)CC", "activation": -5.2}
{"smiles": "CC(=O)N[C@@H](CS)C(=O)O", "activation": 4.68}
{"smiles": "COc1cc(Cc2cnc(N)nc2N)cc(OC)c1OC", "activation": -0.383}
{"smiles": "Cc1cn([C@H]2C[C@H](N=[N+]=[N-])[C@@H](CO)O2)c(=O)[nH]c1=O", "outcome": "inactive"}
{"smiles": "C[C@@H]1C[C@H]2[C@@H]3CCC4=CC(=O)C=C[C@]4(C)[C@@]3(F)[C@@H](O)C[C@]2(C)[C@@]1(O)C(=O)CO", "outcome": "inactive"}
{"smiles": "Oc1cc(Cl)ccc1Oc1ccc(Cl)cc1Cl", "activation": -2.95}
{"smiles": "O=c1[nH]cnc2c1ncn2[C@H]1CC[C@@H](CO)O1", "outcome": "inactive"}
{"smiles": "NC[C@H](O)c1ccc(O)c(O)c1", "activation": -0.766}
{"smiles": "CCCc1cc(=O)[nH]c(=S)[nH]1", "outcome": "inactive"}
{"smiles": "O=C1CCC(N2C(=O)c3ccccc3C2=O)C(=O)N1", "note": "(centres undefined)", "activation": 6.42}
{"smiles": "Nc1ncn([C@@H]2O[C@H](CO)[C@@H](O)[C@H]2O)c(=O)n1", "outcome": "inactive"}
{"smiles": "CCCNC(=O)NS(=O)(=O)c1ccc(Cl)cc1", "outcome": "inactive"}
{"smiles": "O=C1NC(=O)C(c2ccccc2)(c2ccccc2)N1", "outcome": "inactive"}
{"smiles": "NC(=O)N/N=C/c1ccc([N+](=O)[O-])o1", "outcome": "inactive"}
{"smiles": "CC(C)NCC(O)c1ccc(O)c(O)c1", "note": "(centres undefined)", "outcome": "inactive"}
{"smiles": "Cc1ccc(C)c(OCCCC(C)(C)C(=O)O)c1", "outcome": "inactive"}
{"smiles": "Oc1cccc2cccnc12", "outcome": "inactive"}
{"smiles": "O=c1[nH]cc(F)c(=O)[nH]1", "activation": 0.619}
{"smiles": "Cc1ccccc1C(OCCN(C)C)c1ccccc1", "note": "(centres undefined)", "activation": -9.38}
{"smiles": "Nc1cc(-c2ccncc2)c[nH]c1=O", "activation": -3.57}
{"smiles": "Cn1cnc([N+](=O)[O-])c1Sc1ncnc2nc[nH]c12", "outcome": "inactive"}
{"smiles": "N=C(N)c1ccc(OCCCCCOc2ccc(C(=N)N)cc2)cc1", "activation": -13.6}
{"smiles": "NS(=O)(=O)c1cc2c(cc1Cl)NC=NS2(=O)=O", "activation": -1.03}
